Assay results published in PubChem BioAssay (Tox21).
A number with no mark means an inactive call. Results filed as inconclusive are left out. Entries that show only a call come without a potency. Calls of active or inactive are those of the source. Unless noted, calls come from the whole dose curve; as a rule, active = well fitted curve in the direction sought with a large enough effect in the repeat runs; inconclusive = weak or mixed curves; inactive = no such curve, though single readings can be large; an effect the other way counts as inactive or inconclusive.

Columns and labels:
[1] = target: Thyrotropin-releasing hormone receptor (Homo sapiens) (UniProt P34981); experiment: qHTS assay to identify small molecule agonists of the thyrotropin-releasing hormone receptor (TRHR) signaling pathway (AID 1346891; calls by dose curve;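 note: HEK293 cells expressing TRHR with calcium dye readout; series mostly up to about 58 µM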)
Chain of Thyrotropin-releasing hormone receptor (Homo sapiens) (P34981 whole entry, looked up): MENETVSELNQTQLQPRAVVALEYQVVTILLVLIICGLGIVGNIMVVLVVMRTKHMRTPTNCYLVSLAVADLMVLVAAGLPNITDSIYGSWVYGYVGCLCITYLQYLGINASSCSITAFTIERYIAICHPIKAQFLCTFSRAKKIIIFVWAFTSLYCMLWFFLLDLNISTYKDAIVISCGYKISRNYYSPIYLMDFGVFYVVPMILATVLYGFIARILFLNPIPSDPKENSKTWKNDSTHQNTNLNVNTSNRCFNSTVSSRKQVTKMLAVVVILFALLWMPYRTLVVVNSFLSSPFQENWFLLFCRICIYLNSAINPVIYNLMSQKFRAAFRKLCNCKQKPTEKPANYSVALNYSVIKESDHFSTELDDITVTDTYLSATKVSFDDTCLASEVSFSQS
In short: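 Cells: TRHR-Hek293, seeded and incubated 18 h. Dye loading: 2 h at 37 °C. Compound added from DMSO stock by pin tool. Read-out: kinetic calcium fluorescence over 3 min.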

[2] = Caspase-3/7 induction in HepG2 cells by small molecules, qHTS assay (AID 1346978); note: nearly all actives have a fitted effect of over 15% in size
In short: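 Wild-type HepG2 cells, 2,000/well, settled 5 hr at 37 C and 5% CO2, then compound-treated for 17 hr; caspase-3/7 activity read by luminescent Caspase-Glo 3/7 after 30 min at room temperature.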

[3] = Caspase-3/7 induction in CHO-K1 cells by small molecules, qHTS assay (AID 1346980); note: nearly all actives have a fitted effect of over 15% in size
In short: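 Wild-type CHO-K1 cells exposed to compounds for 17hr at 37 C, 5% CO2. Caspase-3/7 activity then measured by Caspase-Glo 3/7 luminescence after 30min at room temperature.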

[4] = target: Nuclear receptor subfamily 1 group I member 2 (Homo sapiens) (UniProt O75469); experiment: Human pregnane X receptor (PXR) small molecule agonists, qHTS assay (AID 1346982); note: nearly all actives have a fitted effect of over 35% in size; note: potency is the fitted concentration of half-maximal effect
Chain of Nuclear receptor subfamily 1 group I member 2 (Homo sapiens) (O75469 whole entry, looked up): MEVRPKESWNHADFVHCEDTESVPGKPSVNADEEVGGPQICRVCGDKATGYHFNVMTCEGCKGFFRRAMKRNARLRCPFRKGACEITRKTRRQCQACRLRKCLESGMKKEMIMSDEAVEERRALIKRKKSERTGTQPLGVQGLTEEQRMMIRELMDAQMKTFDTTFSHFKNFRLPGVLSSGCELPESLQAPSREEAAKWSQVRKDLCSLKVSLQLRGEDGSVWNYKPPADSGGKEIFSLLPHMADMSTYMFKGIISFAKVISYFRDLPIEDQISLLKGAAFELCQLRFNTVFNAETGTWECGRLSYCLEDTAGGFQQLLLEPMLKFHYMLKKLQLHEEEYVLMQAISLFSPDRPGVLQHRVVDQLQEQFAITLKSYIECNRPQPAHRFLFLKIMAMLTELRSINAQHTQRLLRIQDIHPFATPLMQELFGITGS
In short: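 PXR-Luc HepG2 reporter cells (CYP3A4-driven luciferase) in 5% charcoal-stripped FBS medium, plated 5 h before compound addition, then treated 24 h at 37C. Luciferase read by ONE-Glo luminescence after 30 min at room temperature.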

[5] = target: Acetylcholinesterase (Homo sapiens) (UniProt P22303); experiment: Acetylcholinesterase (AChE) small molecule antagonists: enzyme-based qHTS assay (AID 1347397; calls by dose curve; note: nearly all actives have a fitted effect of over 55% in size); conditions: Potency: AChE enzyme activity inhibition
Chain of Acetylcholinesterase (Homo sapiens) (P22303 whole entry, looked up): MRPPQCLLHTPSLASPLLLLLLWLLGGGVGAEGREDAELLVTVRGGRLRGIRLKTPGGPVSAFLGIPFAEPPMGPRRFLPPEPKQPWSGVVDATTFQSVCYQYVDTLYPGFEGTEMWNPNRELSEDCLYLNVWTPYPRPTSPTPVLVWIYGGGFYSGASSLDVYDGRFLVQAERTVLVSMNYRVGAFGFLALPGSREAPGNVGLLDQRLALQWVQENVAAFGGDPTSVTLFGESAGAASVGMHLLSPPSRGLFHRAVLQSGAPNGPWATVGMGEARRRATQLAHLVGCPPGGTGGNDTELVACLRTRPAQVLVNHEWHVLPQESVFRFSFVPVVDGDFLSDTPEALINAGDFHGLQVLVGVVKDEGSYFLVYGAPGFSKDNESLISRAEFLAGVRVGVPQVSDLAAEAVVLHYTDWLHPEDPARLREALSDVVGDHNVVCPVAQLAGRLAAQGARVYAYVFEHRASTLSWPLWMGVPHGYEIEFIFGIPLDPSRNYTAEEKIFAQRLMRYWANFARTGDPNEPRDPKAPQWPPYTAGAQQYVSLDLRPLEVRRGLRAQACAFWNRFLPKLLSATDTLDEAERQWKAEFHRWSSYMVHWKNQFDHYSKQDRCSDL
In short: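 Enzyme inhibition was scored from DTNB-detected thiocholine formed by recombinant human AChE acting on acetylthiocholine. The 30 min compound preincubation and 10 min substrate reaction were both run at room temperature, with DMSO as vehicle control.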

[6] = target: Acetylcholinesterase (Homo sapiens) (UniProt P22303); experiment: Acetylcholinesterase (AChE) small molecule antagonists: fluorescence cell-based qHTS assay (AID 1347398; calls by dose curve; note: nearly all actives have a fitted effect of over 50% in size); conditions: Potency: AChE activity
In short: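 Endogenous acetylcholinesterase of SH-SY5Y neuroblastoma cells is measured in situ. After overnight attachment and 30 min compound exposure, cells receive acetylthiocholine and Thiolite Green; fluorescence is read after 40 min at room temperature.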

[7] = target: Acetylcholinesterase (Homo sapiens) (UniProt P22303); experiment: Acetylcholinesterase (AChE) small molecule antagonists: enzyme-based qHTS assay with human liver microsomes (AID 1347399; calls by dose curve; note: nearly all actives have a fitted effect of over 60% in size); conditions: Potency: qHTS inhibition
In short: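 Recombinant human AChE (50 mU/mL in the enzyme mix) and human liver microsomes (0.25 mg/mL final) were preincubated with compound and NADPH (0.25 mg/mL final) for 30 min at 37 C. Acetylthiocholine/DTNB was then added; thiocholine was read colorimetrically after 10 min at room temperature.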

[8] = target: Cytochrome P450 2D6 (Homo sapiens) (UniProt P10635); experiment: Cytochrome P450 Family 2 Subfamily D Member 6 (CYP2D6) small molecule antagonists: luciferase reporter qHTS assay (AID 1671196); note: nearly all actives have a fitted effect of over 50% in size; note: potency is the fitted concentration of half-maximal effect
Chain of Cytochrome P450 2D6 (Homo sapiens) (P10635 whole entry, looked up): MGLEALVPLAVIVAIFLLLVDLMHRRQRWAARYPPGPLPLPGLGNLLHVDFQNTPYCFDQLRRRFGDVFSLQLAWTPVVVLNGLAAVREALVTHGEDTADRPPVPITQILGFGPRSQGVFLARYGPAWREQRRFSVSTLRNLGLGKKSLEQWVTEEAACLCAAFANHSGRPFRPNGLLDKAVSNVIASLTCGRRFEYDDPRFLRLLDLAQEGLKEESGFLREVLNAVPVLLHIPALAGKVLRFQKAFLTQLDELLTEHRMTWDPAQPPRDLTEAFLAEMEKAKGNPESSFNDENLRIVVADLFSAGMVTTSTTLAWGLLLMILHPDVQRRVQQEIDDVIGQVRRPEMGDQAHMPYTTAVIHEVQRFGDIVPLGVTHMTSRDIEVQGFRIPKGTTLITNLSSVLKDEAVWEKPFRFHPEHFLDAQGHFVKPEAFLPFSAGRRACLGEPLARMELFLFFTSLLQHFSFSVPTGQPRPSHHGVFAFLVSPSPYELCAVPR
In short: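 Cell-free P450-Glo system: CYP2D6 with proluciferin substrate was pre-incubated with compound for 10 min, then reacted with NADPH regeneration for 1 h at room temperature. Luciferin product was detected after 20 min, and data were reported as relative luminescence units.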

[9] = target: Cytochrome P450 2C19 (Homo sapiens) (UniProt P33261); experiment: Cytochrome P450 Family 2 Subfamily C Member 19 (CYP2C19) small molecule antagonists: luciferase reporter qHTS assay (AID 1671197); note: nearly all actives have a fitted effect of over 65% in size; note: potency is the fitted concentration of half-maximal effect
In short: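 Compounds were tested on CYP2C19 activity via proluciferin conversion to luciferin. The 37C, 1 h reaction followed NADPH addition; detection reagent stopped it.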

[10] = target: Cytochrome P450 2C9 (Homo sapiens) (UniProt P11712); experiment: Cytochrome P450 Family 2 Subfamily C Member 9 (CYP2C9) small molecule antagonists: luciferase reporter qHTS assay (AID 1671198); note: nearly all actives have a fitted effect of over 50% in size; note: potency is the fitted concentration of half-maximal effect
Chain of Cytochrome P450 2C9 (Homo sapiens) (P11712 whole entry, looked up): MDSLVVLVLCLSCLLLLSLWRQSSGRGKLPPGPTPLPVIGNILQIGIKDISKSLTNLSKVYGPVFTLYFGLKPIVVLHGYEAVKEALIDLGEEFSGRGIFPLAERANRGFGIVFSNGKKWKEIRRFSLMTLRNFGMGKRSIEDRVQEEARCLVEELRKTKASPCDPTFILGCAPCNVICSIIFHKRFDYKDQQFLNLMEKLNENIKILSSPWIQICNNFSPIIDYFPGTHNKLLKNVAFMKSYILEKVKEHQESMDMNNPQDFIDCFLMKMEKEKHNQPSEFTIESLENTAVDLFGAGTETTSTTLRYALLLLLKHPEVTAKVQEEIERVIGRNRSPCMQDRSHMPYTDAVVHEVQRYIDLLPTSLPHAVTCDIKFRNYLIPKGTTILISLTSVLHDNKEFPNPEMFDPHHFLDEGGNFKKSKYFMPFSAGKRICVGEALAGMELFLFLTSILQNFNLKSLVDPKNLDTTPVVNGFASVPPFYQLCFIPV
In short: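 P450-Glo proluciferin substrate with CYP2C9 enzyme; 10 min RT preincubation, then NADPH regeneration 1 h at 37C; luciferin detection reagent 20 min RT, luminescence in relative luminescence units.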

[11] = target: Cytochrome P450 1A2 (Homo sapiens) (UniProt P05177); experiment: Cytochrome P450 Family 1 Subfamily A Member 2 (CYP1A2) small molecule antagonists: luciferase reporter qHTS assay (AID 1671199); note: nearly all actives have a fitted effect of over 50% in size; note: potency is the fitted concentration of half-maximal effect
Chain of Cytochrome P450 1A2 (Homo sapiens) (P05177 whole entry, looked up): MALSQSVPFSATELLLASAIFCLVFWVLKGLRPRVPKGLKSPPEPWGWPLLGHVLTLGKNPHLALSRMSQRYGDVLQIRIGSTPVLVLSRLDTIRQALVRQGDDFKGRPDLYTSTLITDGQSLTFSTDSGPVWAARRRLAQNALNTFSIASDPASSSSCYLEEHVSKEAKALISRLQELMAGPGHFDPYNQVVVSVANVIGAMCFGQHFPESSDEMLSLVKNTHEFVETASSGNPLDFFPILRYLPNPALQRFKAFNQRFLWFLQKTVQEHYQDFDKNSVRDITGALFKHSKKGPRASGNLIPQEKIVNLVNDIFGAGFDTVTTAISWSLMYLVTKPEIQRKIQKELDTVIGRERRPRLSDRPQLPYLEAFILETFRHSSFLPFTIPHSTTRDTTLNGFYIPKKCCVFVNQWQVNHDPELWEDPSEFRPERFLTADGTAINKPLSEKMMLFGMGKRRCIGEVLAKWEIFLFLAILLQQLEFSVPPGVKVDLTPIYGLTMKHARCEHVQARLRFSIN
In short: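 P450-Glo CYP1A2 enzyme–proluciferin substrate mix with compound 10 min at room temperature, then NADPH regeneration 1 h at room temperature. Luciferin detection reagent added, luminescence read after 20 min; furafylline positive control.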

[12] = target: Voltage-gated inwardly rectifying potassium channel KCNH2 (Homo sapiens) (UniProt Q12809); experiment: Human Ether-a-go-go-Related Gene (hERG) channel small molecule antagonists: fluorescence cell-based qHTS assay (AID 1671200)
Chain of Voltage-gated inwardly rectifying potassium channel KCNH2 (Homo sapiens) (Q12809 whole entry, looked up): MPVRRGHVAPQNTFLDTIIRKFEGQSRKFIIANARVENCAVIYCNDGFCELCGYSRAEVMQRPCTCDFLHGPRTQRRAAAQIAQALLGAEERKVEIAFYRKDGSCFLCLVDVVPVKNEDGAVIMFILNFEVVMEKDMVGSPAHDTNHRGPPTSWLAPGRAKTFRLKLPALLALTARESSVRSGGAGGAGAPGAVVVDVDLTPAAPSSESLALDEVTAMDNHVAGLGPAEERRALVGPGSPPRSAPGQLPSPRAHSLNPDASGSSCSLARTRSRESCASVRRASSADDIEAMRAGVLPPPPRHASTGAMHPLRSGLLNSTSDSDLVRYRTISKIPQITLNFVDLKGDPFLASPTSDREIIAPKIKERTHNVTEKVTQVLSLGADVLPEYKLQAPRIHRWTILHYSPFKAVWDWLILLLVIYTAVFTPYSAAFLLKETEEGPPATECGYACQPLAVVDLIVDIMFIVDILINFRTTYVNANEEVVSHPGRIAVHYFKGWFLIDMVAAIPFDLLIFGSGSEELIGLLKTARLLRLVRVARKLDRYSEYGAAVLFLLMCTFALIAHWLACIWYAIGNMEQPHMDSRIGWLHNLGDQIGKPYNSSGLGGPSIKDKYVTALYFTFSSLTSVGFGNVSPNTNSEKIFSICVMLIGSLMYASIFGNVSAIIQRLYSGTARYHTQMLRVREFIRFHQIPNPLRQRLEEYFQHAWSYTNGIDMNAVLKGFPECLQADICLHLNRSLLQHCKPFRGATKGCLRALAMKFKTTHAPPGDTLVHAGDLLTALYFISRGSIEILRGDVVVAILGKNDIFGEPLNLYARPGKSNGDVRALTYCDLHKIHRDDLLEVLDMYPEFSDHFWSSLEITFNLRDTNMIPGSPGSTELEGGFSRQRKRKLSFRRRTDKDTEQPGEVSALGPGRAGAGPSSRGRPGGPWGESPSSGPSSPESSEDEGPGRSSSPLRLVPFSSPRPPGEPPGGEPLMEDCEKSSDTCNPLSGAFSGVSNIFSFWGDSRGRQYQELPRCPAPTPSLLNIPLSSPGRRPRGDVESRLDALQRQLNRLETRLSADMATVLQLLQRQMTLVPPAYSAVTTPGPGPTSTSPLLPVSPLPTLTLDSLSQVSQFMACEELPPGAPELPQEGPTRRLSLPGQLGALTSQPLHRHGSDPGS
In short: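 Fluorescence at 540 nm emission (480 nm excitation) was recorded kinetically for 2 min at 1-second intervals once the thallium-containing stimulus reached cells previously loaded with FluxOR II dye.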

[13] = target: Cytochrome P450 3A4 (Homo sapiens) (UniProt P08684); experiment: Cytochrome P450 Family 3 Subfamily A Member 4 (CYP3A4) small molecule antagonists: luciferase reporter qHTS assay (AID 1671201); note: nearly all actives have a fitted effect of over 50% in size; note: potency is the fitted concentration of half-maximal effect
Chain of Cytochrome P450 3A4 (Homo sapiens) (P08684 whole entry, looked up): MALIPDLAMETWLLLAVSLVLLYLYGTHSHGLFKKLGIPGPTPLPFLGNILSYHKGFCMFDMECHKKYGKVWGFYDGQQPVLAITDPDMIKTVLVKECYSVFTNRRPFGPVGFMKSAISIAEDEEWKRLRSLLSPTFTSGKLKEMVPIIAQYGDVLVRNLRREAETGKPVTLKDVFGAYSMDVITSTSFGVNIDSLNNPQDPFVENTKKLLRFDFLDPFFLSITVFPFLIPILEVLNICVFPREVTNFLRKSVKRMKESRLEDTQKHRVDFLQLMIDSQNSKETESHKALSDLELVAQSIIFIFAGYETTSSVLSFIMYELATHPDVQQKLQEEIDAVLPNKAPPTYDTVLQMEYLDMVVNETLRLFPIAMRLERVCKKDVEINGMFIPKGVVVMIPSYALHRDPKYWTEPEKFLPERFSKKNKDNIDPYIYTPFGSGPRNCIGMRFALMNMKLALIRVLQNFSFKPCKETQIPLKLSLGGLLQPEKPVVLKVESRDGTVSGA
In short: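 qHTS, 1536-well. CYP3A4 + proluciferin substrate, cpd 10 min RT → NADPH regen 1 h RT → detection reagent 20 min → luminescence (RLU). Ketoconazole positive control.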

[14] = Caspase-3/7 induction in CHO-K1 cells by small molecules, qHTS cell viability counter screen (AID 1346979); note: nearly all actives have a fitted effect of over 35% in size; note: potency is the fitted concentration of half-maximal effect
In short: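 Cytotoxicity counter screen run in parallel with the caspase-3/7 assay: CHO-K1 cells, 16hr compound treatment at 37C, then CellTiter-Fluor for 1hr before fluorescence reading.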

[15] = Caspase-3/7 induction in HepG2 cells by small molecules, qHTS cell viability counter screen (AID 1346981); note: nearly all actives have a fitted effect of over 30% in size; note: potency is the fitted concentration of half-maximal effect
In short: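 Wild-type HepG2 cells, 2,000/well, settled 5 hr at 37 C, 5% CO2 before compound addition. Viability read by CellTiter-Fluor fluorescence, reagent added after 16 hr compound exposure, then 1 hr at 37C, in the same wells as the caspase read.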

[16] = target: Acetylcholinesterase (Homo sapiens) (UniProt P22303); experiment: Acetylcholinesterase (AChE) small molecule antagonists: colormetric cell-based qHTS assay (AID 1347395; calls by dose curve; note: nearly all actives have a fitted effect of over 30% in size)
In short: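 Cells (SH-SY5Y, 2,000 per well) are seeded and left overnight at 37 C. Compound is added for 30 min, then DTNB and acetylthiocholine for a further 90 min at 37 C before absorbance-based thiocholine detection.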

[17] = Human pregnane X receptor (PXR) small molecule agonists, qHTS cell viability counter screen (AID 1346977); note: nearly all actives have a fitted effect of over 50% in size
In short: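 Cytotoxicity counter screen run in the same wells as the PXR luciferase assay, using PXR-Luc HepG2 cells in charcoal-stripped serum medium. Viability: CellTiter-Fluor fluorescence after 24hr compound treatment.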

| Compound | Potency [1] | Potency [2] | Potency [3] | Potency [4] | Potency [5] | Potency [6] | Potency [7] | Potency [8] | Potency [9] | Potency [10] | Potency [11] | Potency [12] | Potency [13] | Potency [14] | Potency [15] | Potency [16] | Potency [17] |
| --- | --- | --- | --- | --- | --- | --- | --- | --- | --- | --- | --- | --- | --- | --- | --- | --- | --- |
| COc1ccc(-c2ccccc2)cc1NNC(=O)OC(C)C | inactive | inactive | inactive | 71.5 µM (active) | inactive | inactive | inactive | 0.83 µM (active) | 0.262 µM (active) | 2.62 µM (active) | 5.88 µM (active) | inactive | 1.04 µM (active) |  |  |  |  |
| Nc1ccc([N+](=O)[O-])cc1[N+](=O)[O-] | inactive | inactive | inactive | inactive | inactive | inactive |  |  | inactive | inactive | 6.92 µM (active) | inactive | inactive | 47.3 µM (active) | 47.3 µM (active) | inactive |  |
| CO/N=C(/C(=O)OC)c1ccccc1COc1ccccc1C | inactive | inactive | inactive | 8.63 µM (active) | inactive | inactive | inactive | inactive | 0.633 µM (active) | 28.3 µM (active) | 20 µM (active) | inactive | inactive | 2.73 µM (active) |  | inactive |  |
| CCN(C)N=O |  | inactive | inactive | inactive | inactive | inactive | inactive | inactive | inactive | inactive |  | inactive | inactive | inactive | inactive | inactive | inactive |
| CC(C)O.CC(C)O.OCCN(CCO)CCO.OCCN(CCO)CCO.[Ti] |  | inactive | inactive | inactive | inactive | inactive | inactive | inactive | inactive |  | inactive | inactive | inactive | inactive | inactive | inactive | inactive |
| O=C(O)C(F)(F)C(F)(F)C(F)(F)C(F)(F)C(F)(F)C(F)(F)C(F)(F)C(F)(F)C(F)(F)F |  | inactive | inactive | inactive | inactive | inactive | inactive | inactive |  | 2.83 µM (active) | inactive | inactive | inactive | inactive | inactive | inactive | inactive |
